The campaign covered roughly 1,100 compounds. About 390 (35%) were called active. Another 30% or so got no clear call; they are omitted. Calls follow the shape of the dose curve; as a rule, active = well fitted inhibition curve with a large enough effect; inconclusive = small, poorly fitted or top-dose-only effect; inactive = flat fitted curve, though single readings scatter. Some of the results follow. Where a call stands in place of a potency, no number is given.
molecular target: Luciferin 4-monooxygenase (Photinus pyralis) (UniProt P08659); test: qHTS of Nrf2 Activators: Hit Validation in Secondary FLuc Assay; conditions: firefly luciferase inhibition counter-screen, luminescence; series mostly up to 57.5 µM; also: nearly all actives have a fitted effect of over 65% in size
How it was run: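 Purified firefly luciferase is tested for inhibition by compounds in the presence of its substrates, ATP and D-luciferin, each at Km. Inhibition marks likely false positives arising from reporter-enzyme stabilization.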
Potency is read from the fitted curve at half-maximal effect.

SMILES | Potency
CCOc1ccsc1C(=O)NNC(=O)c1ccco1 | inactive
O=[N+]([O-])c1cc(-c2nc(-c3ccccc3)no2)ccc1NCc1cccnc1 | 4.78 µM (active)
CCNc1nc(NCC)nc(N(C)/N=C/c2ccco2)n1 | inactive
Cc1ccc(S(=O)(=O)c2cc3ccccc3oc2=O)cc1 | inactive
O=C(CSc1ncnc2sc3c(c12)CCCC3)c1ccco1 | 2.69 µM (active)
O=C(CCN1C(=O)c2cccc3cccc(c23)C1=O)Nc1ccon1 | inactive
O=C(Nc1cc(Cl)ccc1-n1cncn1)c1ccco1 | inactive
COC(=O)c1sccc1NC(=O)c1cccc(F)c1 | inactive
Cc1sc2c(c1C)C(=O)NC(c1ccccc1F)N2 (stereo not given) | 2.39 µM (active)
O=C(COc1cccnc1[N+](=O)[O-])Nc1cccc2ccccc12 | inactive
Brc1cc(Cc2nnc(-c3ccccc3)o2)c(Br)s1 | inactive
CN1CCN(CCCNC(=O)c2cc3c(=O)n(C)c4ccccc4c3s2)CC1 | inactive
O=C(CSc1nccc(-c2cccs2)n1)Nc1cccc(Cl)c1 | inactive
C/C(=N\NC(=O)c1cccc(S(=O)(=O)N2CCCC2)c1)c1ccco1 | inactive
N#Cc1c(NC(=O)c2ccc([N+](=O)[O-])o2)sc2c1CCC2 | 1.69 µM (active)
Fc1cccc(Nc2cc(-n3cccn3)ncn2)c1 | 10.7 µM (active)
N#CC(C(=O)NCc1ccco1)c1nc2ccccc2nc1N1CCOCC1 (stereo not given) | inactive
Cc1ccc2c(N)c(C(=O)c3ccccc3)sc2n1 | 9.53 µM (active)
CNc1ccc(Br)cc(C(=O)/C=C/c2cccc(Cl)c2Cl)c1=O | 4.78 µM (active)
O=C1C(=Cc2ccccc2Cl)CCc2ccccc21 | 0.169 µM (active)
O=C(/C=C/Nc1ccc(F)cc1)c1cccs1 | 0.19 µM (active)
Cc1nc2ccccc2c(=O)n1NCc1cc(Br)cs1 | inactive
CC(=O)Oc1c(-c2ccco2)oc2ccccc2c1=O | inactive
CCOc1ncccc1-c1nc(-c2cccs2)no1 | 15.1 µM (active)
CCn1c(=NC(=O)c2ccco2)sc2cccc(F)c21 | 6.01 µM (active)
Clc1ccc(C=Cc2ccccn2)c(Cl)c1 | 0.338 µM (active)
c1ccc(Cn2ncc3c(NCc4ccco4)ncnc32)cc1 | inactive
O=[N+]([O-])c1cc(Cl)cc(/C=N/Nc2nc3ccccc3s2)c1O | 13.5 µM (active)

SMILES | Potency
O=[N+]([O-])c1cccc(-c2nnc(-c3ccccc3)o2)c1 | 2.39 µM (active)
O=C(NC1CCCCC1)N(c1ccccc1)c1nnc(-c2cccc([N+](=O)[O-])c2)s1 | 16.9 µM (active)
O=C(/C=C/c1ccco1)NCC(=O)N/N=C/c1ccc(Cl)cc1 | inactive
CCCCC1C(=O)N(c2ccccc2)N(c2ccc(O)cc2)C1=O (stereo not given) | 10.7 µM (active)
COC(=O)c1sccc1NC(=O)c1ccccc1F | inactive
O=C1C=C(Nc2cccc(Cl)c2)CC(c2ccco2)C1 (stereo not given) | inactive
O=[N+]([O-])c1ccccc1N/N=C/c1c[nH]c2ccccc12 | 0.601 µM (active)
O=[N+]([O-])c1cc(Cl)cc2c1nc(NCCO)c1ccccc12 | inactive
Cc1csc(NC(=S)NC(=O)c2ccccc2)n1 | 2.13 µM (active)
Cc1ccc(/C=C/C(=O)Nc2ccc([N+](=O)[O-])c(NC(=O)/C=C/c3ccc(C)o3)c2)o1 | 1.2 µM (active)
COc1ccccc1NC(=O)/C(C#N)=C/C=C/c1ccco1 | inactive
COc1ccccc1C(=O)COC(=O)c1cccs1 | 2.69 µM (active)
O=C(OCC(=O)N1CCCC1)c1cc([N+](=O)[O-])ccc1Cl | inactive
CS(=O)(=O)c1nc(S(=O)(=O)c2ccc(Cl)cc2)c(N2CCC3(CC2)OCCO3)s1 | inactive
CS(=O)(=O)N1CCN(c2ccccc2NC(=O)c2ccc([N+](=O)[O-])o2)CC1 | inactive
Clc1cc(-c2ccccc2)nc(-c2ccccc2)n1 | inactive
CCOc1ccc(Br)cc1-c1noc(-c2cccs2)n1 | inactive
CC1(O)c2ccccc2C(=O)N1CCc1ccccc1F (stereo not given) | 6.75 µM (active)
CC(C)=NNc1cnnc2ccc([N+](=O)[O-])cc12 | 10.7 µM (active)
Cc1cc(CNC(=O)c2cccc([N+](=O)[O-])c2)c2ccccc2n1 | inactive
O=C1/C(=C\c2ccc(Cl)cc2)CCC1CNc1ccc(Cl)cc1 (stereo not given) | 19 µM (active)
COc1c(C(=O)Nc2nnc(C3CC3)s2)csc1Cl | 7.57 µM (active)
CC(C)Nc1ccc(-c2nc(-c3ccco3)no2)cc1[N+](=O)[O-] | 0.213 µM (active)
Cc1ccc(C(=O)OCc2c(C)noc2C)cc1NC(=O)c1ccco1 | inactive
Cc1ccc(C(=O)/C=C/c2ccc(-c3ccccc3[N+](=O)[O-])o2)cc1 | 2.69 µM (active)
CCOc1c(Br)cc(C(N)=O)cc1OCc1ccccc1 | inactive
O=C(Nc1nc(-c2ccncc2)cs1)c1ccco1 | 12 µM (active)

From PubChem BioAssay AID651597 (National Center for Advancing Translational Sciences (NCATS), 2012)
